Beta apoptosis: beta cell apoptosis inhibition; 300,000 compounds, 0.8% hits; INS-1E cytokine-induced death, ATP luminescence, 48 h; percent of positive-control rescue, neutral wells zero; protection from apoptosis, % (test concentration not listed);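 active = Every replicate reaches about 75%, or at least half do and their mean reaches it too, limit read from the data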;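 also: higher means more ATP so stronger rescue from cytokine killing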
MPTP block: inhibitors of mitochondrial permeability transition pore | isolated mouse mitochondria, Ca2+ swelling absorbance, 30 min | inhibition, % at 10 µM | 360,000 compounds, 1.4% hits | AID 602449;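 active = inhibition of 50% or more, scaled per plate between neutral and stimulator controls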
Calb FLC: C. albicans growth modulation with fluconazole; growth inhibition, % (no concentration beside the values); C. albicans CaCi-2 (fluconazole-resistant clinical isolate) + fluconazole, Alamar Blue growth, 48 h; AID 1979; 300,000 compounds, 0.57% hits;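 active = growth inhibition above about 58% in most replicates, limit read from the data, passing the limit was not always enough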;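 also: all wells also contain fluconazole at 8 µg/ml as a sub-toxic cotreatment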
Mdm2-MdmX inh: human Mdm2/MdmX binding inhibition | 330,000 compounds, 3% hits | inhibition, % at 8 µM | SaOS-2 split-luciferase Mdm2/MdmX complementation, luminescence | AID 485346;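 active = inhibition of at least 50% at 8 µM in the primary screen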
CSC inhib: blocks cancer stem cells; cancer stem cell-like cells viability, luminescence; inhibition, % at 7.5 µM; 300,000 compounds, 1.1% hits; AID 2717; in the data active = inhibition above about 75%; tested in HMLE shEcad cells
SKKanGAS inh: SKKanGAS growth inhibition | AID 1662 | 300,000 compounds, 1.3% hits | inhibition, % at 7.5 µM | S. pyogenes SKKanGAS, kanamycin growth, BacTiter-Glo, 6 h;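 active = mean replicate score, as percent of positive control median, at least 50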;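 also: strain carries kanamycin resistance gene driven by streptokinase promoter and grows in 40 µg/ml kanamycin; loss of luminescence reflects streptokinase promoter inhibition or plain growth inhibition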
Mdm2-MdmX conf: confirmation of human Mdm2/MdmX interaction inhibitors; shares compounds with Mdm2-MdmX inh; Mdm2-MdmX binding, luminescent assay; inhibition, % at 8 µM; 10,000 compounds, 55% hits; in the data active = inhibition above about 40%
Full FLuc ctr: counter-screen for Mdm2/MdmX inhibitors: full-length luciferase | shares compounds with Mdm2-MdmX inh | SaOS-2 full-length luciferase counterscreen, luminescence | inhibition, % at 8 µM | 6,200 compounds, 77% hits;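 active = mean inhibition at 8 µM reaching about 37%, which flags the compound as non-specific, limit read from the data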;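 also: p53-null SaOS-2 cells with luciferase driven by a doxycycline-inducible promoter; compound on cells about two nights before reading with doxycycline added after day one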
Hits are given with their value; i = inactive; ? = inconclusive; nt = not tested or not shown. In the library only some 5.4% were active in any assay of this set; here they are far more common.

SMILES	Beta apoptosis	MPTP block	Calb FLC	Mdm2-MdmX inh	CSC inhib	SKKanGAS inh	Mdm2-MdmX conf	Full FLuc ctr
O=C(NCC1CCCO1)c1c(O)c2cccc3c2n(c1=O)CCC3 (configuration not stated)	i	i	i	84	i	i	58	46
CCOC(=O)c1cnc(-n2nc(C)cc2C)nc1NC	i	i	i	i	i	?	nt	nt
Nc1ccc(N2CCCCC2)cc1N1CCCCC1	113	i	i	80	i	i	i	nt
O=C(O)CC(CC(=O)Nc1ccccc1C(=O)O)c1ccccc1 (configuration not stated)	i	i	i	i	i	i	nt	nt
COC(=O)Cc1csc(Nc2ccc(F)c(Cl)c2)n1	i	i	i	i	i	i	nt	nt
CCN1CCN(CCCNC(=O)c2ccc3c(c2)NC(=O)c2ccccc2S3)CC1	i	i	i	i	i	i	nt	nt
O=C(NNC(=S)Nc1ccc(Cl)c(Cl)c1)c1ccccn1	78	i	102	79	109	102	84	48
Cc1n[nH]c(C)c1Sc1ccccc1N=Cc1cc(Cl)cc([N+](=O)[O-])c1O	i	i	i	i	i	i	nt	nt
Cn1c(=O)n(CCc2ccccc2)c(=O)c2c1nc1n2CCCN1CCc1ccccc1	i	i	i	65	i	i	i	nt
CCCCCCCCCCCCN1C/C(=C\C(=O)OCC)c2ccccc2S1(=O)=O	i	i	i	i	i	i	nt	nt
CCn1c(SCC(=O)Nc2cc3oc4ccccc4c3cc2OC)nnc1-c1cccs1	i	i	i	50.8	i	i	i	nt
CC1(C)CC(NC(=O)c2ccccc2F)CC(C)(C)N1	i	i	i	i	i	i	nt	nt
O=[N+]([O-])c1cccc(-c2n[nH]c(=S)n2-c2ccccc2)c1	i	nt	i	i	i	i	nt	nt
CCN(c1ccc(OC)cc1)S(=O)(=O)c1ccc(-c2cc(C)no2)s1	i	i	i	57.2	i	i	48.0	58.9
CCOC(=O)CN(C(=O)CSc1nnc(COc2ccc(OC)cc2)n1CC)c1ccccc1	i	i	i	i	i	i	nt	nt
CCOc1ccccc1OCC(=O)Nc1ccc(Cl)cc1Cl	i	i	i	i	i	i	nt	nt
O=C(N/N=C/C=C/c1ccccc1)c1n[nH]c2c1CCC2	i	i	i	63	77	i	56	95
C[C@H]1CN([C@@H](C)CO)C(=O)Cc2cc(NC(=O)CCC(F)(F)F)ccc2O[C@H]1CN(C)S(=O)(=O)c1ccc(F)cc1	i	i	nt	i	i	nt	nt	nt
Cc1nn(-c2ccccc2)c(C)c1/C=N/NC(=O)c1cc(-c2ccccc2)n[nH]1	i	i	i	59.0	i	i	62.7	79.3
Cc1ccc(C)c(N2CCN(C(=O)COc3cc(=O)n(C)c4ccccc34)CC2)c1	i	i	i	i	i	i	nt	nt
O=C1C=C(Nc2ccccc2C(=O)O)c2ccccc2C1=O	i	i	i	i	i	i	nt	nt
Cc1cccc(C(=O)Nc2ccccc2SCC2CSc3nc4ccccc4c(=O)n32)c1 (configuration not stated)	nt	i	i	62.9	i	i	44.0	107.1
CC(C)=CCCC1(C)C=Cc2c(c(C)cc3c2[nH]c2cc(O)ccc23)O1 (configuration not stated)	nt	i	i	68.8	92.7	107.5	i	nt
O=C(OCc1ccccc1)c1ccccc1	i	i	i	i	i	i	nt	nt
COc1ccc2cc3c(N)nn(C(=O)c4cccc([N+](=O)[O-])c4)c3nc2c1	i	i	i	88	i	i	67	i
COc1ccc2cc3c(N)nn(C(=O)Cc4ccccc4OC)c3nc2c1	i	i	i	72	i	i	67	62
O=S(=O)(CC(CN1CCCC1)N1CCCC1)c1ccc2ccccc2c1 (configuration not stated)	i	i	i	75	i	i	85	56
COc1ccc2cc1Oc1ccc(cc1)C[C@H]1c3c(cc4c(c3Oc3cc5c(cc3OC)CCN(C)[C@@H]5C2)OCO4)CCN1C	nt	i	nt	100	i	i	87	i
COC(=O)c1c(NC(=O)c2ccc([N+](=O)[O-])o2)sc2c1CCN(C(C)C)C2	i	i	i	97.4	i	57.0	98.5	47.7
